# Reference: article PMC7862700, “An all-to-all approach to the identification of sequence-specific readers for epigenetic DNA modifications on cytosine”
# Legend:
# Test in all cases: DAPPL (digital affinity profiling via proximity ligation, sequencing); 10 mM Tris-HCl pH 7.5, 50 mM NaCl, 1 mM DTT, 4% glycerol, room temperature, 30 min; GST-TFs on glutathione beads, 16-mer random dsDNA library, 0.1% formaldehyde crosslink after washing; high values mean tight binding
# Settings in all cases: protein: recombinant; tags: N-terminal GST; dsDNA, one strand shown
# FLI1 = biological target: T1, FLI1 (Homo sapiens, UniProt Q01543 1-452)
# T1 sequence: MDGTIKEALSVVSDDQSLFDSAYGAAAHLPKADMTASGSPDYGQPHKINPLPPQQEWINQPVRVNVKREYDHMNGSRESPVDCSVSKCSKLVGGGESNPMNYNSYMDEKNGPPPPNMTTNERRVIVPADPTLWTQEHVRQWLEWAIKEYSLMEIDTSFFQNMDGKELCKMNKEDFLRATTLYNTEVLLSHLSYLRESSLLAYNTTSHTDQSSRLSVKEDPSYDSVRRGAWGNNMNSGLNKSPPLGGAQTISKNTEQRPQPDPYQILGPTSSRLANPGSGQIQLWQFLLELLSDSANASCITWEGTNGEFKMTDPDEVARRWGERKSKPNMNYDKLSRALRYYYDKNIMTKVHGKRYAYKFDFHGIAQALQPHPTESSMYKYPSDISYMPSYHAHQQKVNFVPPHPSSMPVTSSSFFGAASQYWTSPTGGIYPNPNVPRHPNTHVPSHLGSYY
# In short: (§1)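 Human transcription factors carrying a GST fusion were produced in yeast, bound to glutathione beads, tagged with DNA barcodes and pooled together with a tag-only sample. Each pool was held with 200 nmole of a random double-stranded 16-mer DNA library in Tris/NaCl/DTT/glycerol buffer for 30 min at room temperature, then washed, crosslinked in 0.1% formaldehyde, proximity-ligated with BsaI/T4 ligase (1 h, 37 °C), PCR-amplified and sequenced on an Illumina NextSeq500. Binding signal is the read frequency of each hexamer for a given factor divided by its frequency in the tag-only sample.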
# ELK1 = biological target: T2, ELK1 (Homo sapiens, UniProt P19419 1-428)
# T2 sequence: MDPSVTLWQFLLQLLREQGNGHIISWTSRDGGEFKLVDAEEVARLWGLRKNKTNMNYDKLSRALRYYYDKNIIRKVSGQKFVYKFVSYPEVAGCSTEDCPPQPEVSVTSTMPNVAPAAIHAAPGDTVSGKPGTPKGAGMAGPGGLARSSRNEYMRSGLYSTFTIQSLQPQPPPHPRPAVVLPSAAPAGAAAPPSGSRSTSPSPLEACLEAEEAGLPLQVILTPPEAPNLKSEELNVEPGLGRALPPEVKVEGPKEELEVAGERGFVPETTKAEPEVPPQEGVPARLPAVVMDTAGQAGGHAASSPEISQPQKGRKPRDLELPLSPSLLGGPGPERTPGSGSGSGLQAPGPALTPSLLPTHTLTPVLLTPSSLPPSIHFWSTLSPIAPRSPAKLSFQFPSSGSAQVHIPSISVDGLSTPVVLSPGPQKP
# In short: as §1
# GABPA = biological target: T3, GABPA (Homo sapiens, UniProt Q06546 1-454)
# T3 sequence: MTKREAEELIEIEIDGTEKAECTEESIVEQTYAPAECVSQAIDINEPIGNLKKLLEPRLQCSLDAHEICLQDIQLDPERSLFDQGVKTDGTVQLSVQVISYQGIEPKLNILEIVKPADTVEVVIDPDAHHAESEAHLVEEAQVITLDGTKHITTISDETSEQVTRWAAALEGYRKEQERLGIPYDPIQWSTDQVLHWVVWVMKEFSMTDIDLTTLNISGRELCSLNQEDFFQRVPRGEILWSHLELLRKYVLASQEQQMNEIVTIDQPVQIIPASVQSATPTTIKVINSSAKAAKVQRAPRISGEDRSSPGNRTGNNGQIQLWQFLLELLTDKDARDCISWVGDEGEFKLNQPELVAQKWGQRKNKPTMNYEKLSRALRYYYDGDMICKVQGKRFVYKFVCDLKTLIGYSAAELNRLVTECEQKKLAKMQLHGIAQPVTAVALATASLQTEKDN
# In short: as §1
# ERG = biological target: T4, ERG (Homo sapiens, UniProt P11308 1-479)
# T4 sequence: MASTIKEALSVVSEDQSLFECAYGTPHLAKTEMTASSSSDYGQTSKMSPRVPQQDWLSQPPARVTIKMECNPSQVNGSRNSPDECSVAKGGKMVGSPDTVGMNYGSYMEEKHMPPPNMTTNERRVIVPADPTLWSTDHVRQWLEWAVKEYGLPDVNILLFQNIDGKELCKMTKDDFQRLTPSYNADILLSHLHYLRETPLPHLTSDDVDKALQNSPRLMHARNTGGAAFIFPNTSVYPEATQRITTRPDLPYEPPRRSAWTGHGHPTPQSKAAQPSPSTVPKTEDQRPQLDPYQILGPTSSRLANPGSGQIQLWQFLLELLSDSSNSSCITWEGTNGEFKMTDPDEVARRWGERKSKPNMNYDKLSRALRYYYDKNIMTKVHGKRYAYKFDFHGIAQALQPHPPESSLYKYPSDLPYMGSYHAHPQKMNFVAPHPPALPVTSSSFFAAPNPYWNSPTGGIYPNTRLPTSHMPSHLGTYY
# In short: as §1
# ELF1 = ELF1 (Homo sapiens, UniProt P32519 1-619)
# In short: as §1
# EHF = biological target: T5, EHF (Homo sapiens, UniProt Q9NZC4 1-300)
# T5 sequence: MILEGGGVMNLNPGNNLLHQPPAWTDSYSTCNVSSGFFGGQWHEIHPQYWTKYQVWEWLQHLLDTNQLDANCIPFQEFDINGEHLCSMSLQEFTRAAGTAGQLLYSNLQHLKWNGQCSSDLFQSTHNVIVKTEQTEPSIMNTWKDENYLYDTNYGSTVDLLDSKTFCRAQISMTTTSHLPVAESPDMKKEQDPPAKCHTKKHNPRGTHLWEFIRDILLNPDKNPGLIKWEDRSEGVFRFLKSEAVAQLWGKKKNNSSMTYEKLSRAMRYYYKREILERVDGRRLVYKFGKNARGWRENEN
# In short: as §1
# SPI1 = SPI1 (Homo sapiens, UniProt P17947 1-270)
# In short: as §1
# SPIB = SPIB (Homo sapiens, UniProt Q01892 1-262)
# In short: as §1
# ELK3 = biological target: T6, ELK3 (Homo sapiens, UniProt P41970 1-407)
# T6 sequence: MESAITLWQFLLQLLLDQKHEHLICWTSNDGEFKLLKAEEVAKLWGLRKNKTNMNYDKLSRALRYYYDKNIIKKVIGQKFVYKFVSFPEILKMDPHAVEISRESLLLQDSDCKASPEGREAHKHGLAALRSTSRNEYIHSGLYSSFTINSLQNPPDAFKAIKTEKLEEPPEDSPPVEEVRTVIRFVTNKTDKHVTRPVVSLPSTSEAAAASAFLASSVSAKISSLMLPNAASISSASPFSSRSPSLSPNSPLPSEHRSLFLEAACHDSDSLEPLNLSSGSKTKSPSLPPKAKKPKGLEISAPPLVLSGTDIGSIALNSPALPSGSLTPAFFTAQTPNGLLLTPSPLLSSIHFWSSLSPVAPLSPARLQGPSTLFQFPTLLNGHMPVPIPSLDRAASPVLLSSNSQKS
# In short: as §1
# FEV = biological target: T7, FEV (Homo sapiens, UniProt Q99581 1-238)
# T7 sequence: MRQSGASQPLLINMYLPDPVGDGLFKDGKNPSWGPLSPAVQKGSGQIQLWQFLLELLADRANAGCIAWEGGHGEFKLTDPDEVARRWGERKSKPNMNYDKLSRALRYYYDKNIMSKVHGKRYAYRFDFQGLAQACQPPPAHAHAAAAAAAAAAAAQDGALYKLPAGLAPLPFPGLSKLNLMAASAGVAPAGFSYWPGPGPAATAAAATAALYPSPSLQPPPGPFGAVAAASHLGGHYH
# In short: as §1
# Sequence of ELF1 (P32519 whole entry): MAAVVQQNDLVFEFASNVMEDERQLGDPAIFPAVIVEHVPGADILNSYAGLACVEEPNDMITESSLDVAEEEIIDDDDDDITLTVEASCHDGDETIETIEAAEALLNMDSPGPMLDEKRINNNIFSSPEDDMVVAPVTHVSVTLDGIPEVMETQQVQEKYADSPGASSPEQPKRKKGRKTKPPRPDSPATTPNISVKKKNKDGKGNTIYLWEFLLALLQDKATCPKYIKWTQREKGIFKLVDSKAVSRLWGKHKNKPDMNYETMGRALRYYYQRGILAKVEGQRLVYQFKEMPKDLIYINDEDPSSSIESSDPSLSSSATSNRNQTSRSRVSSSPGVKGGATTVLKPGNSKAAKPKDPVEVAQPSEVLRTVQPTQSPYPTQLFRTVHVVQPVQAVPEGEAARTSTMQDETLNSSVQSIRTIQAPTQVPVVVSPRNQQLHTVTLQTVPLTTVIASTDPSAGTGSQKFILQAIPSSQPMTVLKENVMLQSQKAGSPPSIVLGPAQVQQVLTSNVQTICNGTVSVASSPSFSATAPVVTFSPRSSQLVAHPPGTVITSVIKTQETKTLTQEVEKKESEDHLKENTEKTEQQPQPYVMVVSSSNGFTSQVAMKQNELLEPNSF
# Sequence of SPIB (Q01892 whole entry): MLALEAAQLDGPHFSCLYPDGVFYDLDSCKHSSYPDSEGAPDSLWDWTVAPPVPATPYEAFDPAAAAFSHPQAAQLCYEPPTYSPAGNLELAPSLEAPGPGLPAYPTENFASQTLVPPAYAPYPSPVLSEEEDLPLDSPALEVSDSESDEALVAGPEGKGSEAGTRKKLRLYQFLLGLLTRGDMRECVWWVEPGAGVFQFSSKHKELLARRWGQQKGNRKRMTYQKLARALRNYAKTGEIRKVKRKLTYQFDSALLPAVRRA
sequence,measurement,setting,value
TTGACG,binding signal,FLI1,"1.19 fold enrichment (6-mer frequency, TF over GST control)"
same,binding signal,ELK1,"1.16 fold enrichment (6-mer frequency, TF over GST control)"
same,binding signal,GABPA,"1.08 fold enrichment (6-mer frequency, TF over GST control)"
same,binding signal,ERG,"1.06 fold enrichment (6-mer frequency, TF over GST control)"
same,binding signal,ELF1,"1.1 fold enrichment (6-mer frequency, TF over GST control)"
same,binding signal,EHF,"1.2 fold enrichment (6-mer frequency, TF over GST control)"
same,binding signal,SPI1,"1.04 fold enrichment (6-mer frequency, TF over GST control)"
same,binding signal,SPIB,"1.11 fold enrichment (6-mer frequency, TF over GST control)"
same,binding signal,ELK3,"1.08 fold enrichment (6-mer frequency, TF over GST control)"
same,binding signal,FEV,"1.1 fold enrichment (6-mer frequency, TF over GST control)"
